# Measurements: PubChem BioAssay (EPA / NIEHS)
# Inconclusive results are not listed. Active and inactive are the calls of the source. The calls were made as follows, unless noted: active = hit-call score of the fitted dose curve at least 0.9, where 1 is the maximum; inactive = score below 0.9.
# Key:
# [1] = target: Retinoic acid receptor RXR-alpha (Homo sapiens) (UniProt P19793); experiment: ATG_RXRa_TRANS: Attagene TRANS-FACTORIAL HepG2 Assay for human Retinoid X Receptor alpha (RXRa) (AID 2283012; active = hit-call score of the fitted dose curve at least 0.9, where 1 is the maximum)
# Chain of Retinoic acid receptor RXR-alpha (Homo sapiens) (P19793 whole entry, looked up, the tested form may be a part): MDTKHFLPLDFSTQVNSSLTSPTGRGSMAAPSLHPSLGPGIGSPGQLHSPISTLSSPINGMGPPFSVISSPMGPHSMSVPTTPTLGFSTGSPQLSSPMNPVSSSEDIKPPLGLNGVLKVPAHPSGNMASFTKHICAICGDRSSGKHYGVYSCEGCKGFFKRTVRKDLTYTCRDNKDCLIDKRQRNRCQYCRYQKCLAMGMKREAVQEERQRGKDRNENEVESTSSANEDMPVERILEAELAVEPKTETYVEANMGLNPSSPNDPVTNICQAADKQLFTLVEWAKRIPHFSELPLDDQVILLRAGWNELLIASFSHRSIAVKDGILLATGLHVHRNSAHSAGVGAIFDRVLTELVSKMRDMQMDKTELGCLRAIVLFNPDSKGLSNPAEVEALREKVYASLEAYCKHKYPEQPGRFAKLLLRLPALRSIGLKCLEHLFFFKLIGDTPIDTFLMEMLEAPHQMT
# Method in brief: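 HepG2 cells transiently transfected with multiplexed GAL4-UAS reporter units and chimeric NR-GAL4 fusions, dosed 24 h. Reporter mRNA measured by RT-PCR, FAM labelling, HpaI digestion and capillary electrophoresis; gain-of-signal fitted relative to DMSO baseline.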
# [2] = read-out: E-selectin (Homo sapiens) (UniProt P16581); experiment: BSK_3C_Eselectin: BioMAP Diversity Plus: 3C Assay for Eselectin Biomarker Activity (AID 2283015); settings: primary human endothelial cells (HUVEC); actives raise or lower the signal;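 as to outcome: cell surface E-selectin protein quantified by ELISA 24 h after dosing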
# Method in brief: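 E-selectin ELISA readout, fitted bidirectionally relative to DMSO, taken 24 h post-dosing in HUVEC cultures of the 3C system. Overt cytotoxicity tracked with sulforhodamine B staining of parallel wells.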
# [3] = read-out: Interleukin-1 alpha (IL1a), IL1A (gene 3552); experiment: BSK_BE3C_IL1a: BioMAP Diversity Plus: BE3C Assay for Interleukin-1 alpha (IL1a) Biomarker Activity (AID 2283016); settings: primary human bronchial epithelial cells; actives raise or lower the signal
# Method in brief: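 Human primary bronchial epithelial cells (BE3C system) were dosed with compound and IL-1a measured by ELISA 24 h later. Activity was fitted bidirectionally against DMSO baseline; cytotoxicity was tracked in parallel cultures by SRB total-protein staining.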
# [4] = read-out: Monocyte Chemoattractant Protein-1 (MCP1), CCL2 (gene 6347); experiment: BSK_3C_MCP1: BioMAP Diversity Plus: 3C Assay for Monocyte Chemoattractant Protein-1 (MCP1) Biomarker Activity (AID 2283017); settings: primary human endothelial cells (HUVEC); actives raise or lower the signal
# Method in brief: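 MCP-1 was measured by ELISA 24 h after dosing in primary HUVEC 3C cultures and fitted in both directions relative to DMSO; cytotoxicity was checked by SRB total-protein staining in parallel wells.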
# [5] = read-out: Monocyte Chemoattractant Protein-1 (MCP1), CCL2 (gene 6347); experiment: BSK_4H_MCP1: BioMAP Diversity Plus: 4H Assay for Monocyte Chemoattractant Protein-1 (MCP1) Biomarker Activity (AID 2283018); settings: primary human endothelial cells (HUVEC); actives raise or lower the signal
# Method in brief: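 Human umbilical vein endothelial cells (4H system) dosed with chemical; MCP-1 measured by ELISA 24 h after dosing. Bidirectional curve fitting against DMSO negative control as baseline; parallel SRB total-protein staining tracks overt cytotoxicity.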
# [6] = target: human Retinoid X Receptor beta (RXRb), RXRB (gene 6257) (UniProt P28702); experiment: ATG_RXRb_TRANS: Attagene TRANS-FACTORIAL HepG2 Assay for human Retinoid X Receptor beta (RXRb) (AID 2283013; active = hit-call score of the fitted dose curve at least 0.9, where 1 is the maximum)
# Chain of human Retinoid X Receptor beta (RXRb), RXRB (gene 6257) (P28702 whole entry, looked up, the tested form may be a part): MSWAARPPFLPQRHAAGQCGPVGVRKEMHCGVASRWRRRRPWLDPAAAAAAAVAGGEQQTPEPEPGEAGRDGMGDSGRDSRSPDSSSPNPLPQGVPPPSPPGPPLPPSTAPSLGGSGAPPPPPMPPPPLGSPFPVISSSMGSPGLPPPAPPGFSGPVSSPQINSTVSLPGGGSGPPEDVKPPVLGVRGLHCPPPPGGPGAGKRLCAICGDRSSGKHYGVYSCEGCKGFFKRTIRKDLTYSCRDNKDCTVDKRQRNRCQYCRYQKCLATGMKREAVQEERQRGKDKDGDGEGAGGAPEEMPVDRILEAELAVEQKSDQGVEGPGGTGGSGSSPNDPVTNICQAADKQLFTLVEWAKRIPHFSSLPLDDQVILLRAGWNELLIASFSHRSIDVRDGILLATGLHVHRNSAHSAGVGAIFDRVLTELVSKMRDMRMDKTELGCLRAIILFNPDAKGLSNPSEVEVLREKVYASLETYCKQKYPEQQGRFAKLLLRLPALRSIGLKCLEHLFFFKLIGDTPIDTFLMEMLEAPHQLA
# Method in brief: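 HepG2 cells transiently transfected with multiplexed reporter units driven by GAL4-UAS and exogenous chimeric NR-Gal4 proteins; treated 24 h. Reporter mRNA measured by RT-PCR, 6-FAM labelling and capillary electrophoresis; gain-of-signal fitted versus DMSO baseline.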
# [7] = target: human RAR-related Orphan Receptor gamma (RORg), RORC (gene 6097) (UniProt P51449); experiment: ATG_RORg_TRANS: Attagene TRANS-FACTORIAL HepG2 Assay for human RAR-related Orphan Receptor gamma (RORg) (AID 2283011; active = hit-call score of the fitted dose curve at least 0.9, where 1 is the maximum)
# Chain of human RAR-related Orphan Receptor gamma (RORg), RORC (gene 6097) (P51449 whole entry, looked up, the tested form may be a part): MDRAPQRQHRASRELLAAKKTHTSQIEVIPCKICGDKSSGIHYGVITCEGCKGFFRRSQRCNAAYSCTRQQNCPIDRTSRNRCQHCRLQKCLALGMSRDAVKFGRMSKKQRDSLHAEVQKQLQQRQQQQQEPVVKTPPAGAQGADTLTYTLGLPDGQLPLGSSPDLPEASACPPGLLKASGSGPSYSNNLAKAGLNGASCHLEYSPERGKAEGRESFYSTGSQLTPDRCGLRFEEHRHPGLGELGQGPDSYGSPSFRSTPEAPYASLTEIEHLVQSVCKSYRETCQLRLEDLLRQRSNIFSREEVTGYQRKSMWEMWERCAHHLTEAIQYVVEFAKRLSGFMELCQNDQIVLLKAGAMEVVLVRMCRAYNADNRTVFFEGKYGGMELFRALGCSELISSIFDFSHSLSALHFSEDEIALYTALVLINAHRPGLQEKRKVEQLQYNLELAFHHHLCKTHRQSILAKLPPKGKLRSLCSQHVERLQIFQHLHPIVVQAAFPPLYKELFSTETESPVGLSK
# Method in brief: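 Reporter transcripts from a transfected RORg-GAL4 chimera in HepG2 cells were quantified 24 h after dosing by RT-PCR, 6-FAM labelling, HpaI digestion and capillary electrophoresis; increases over DMSO baseline were fitted.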
# [8] = target: human Thyroid Receptor alpha (THRa1), THRA (gene 7067) (UniProt P10827); experiment: ATG_THRa1_TRANS: Attagene TRANS-FACTORIAL HepG2 Assay for human Thyroid Receptor alpha (THRa1) (AID 2283014; active = hit-call score of the fitted dose curve at least 0.9, where 1 is the maximum)
# Chain of human Thyroid Receptor alpha (THRa1), THRA (gene 7067) (P10827 whole entry, looked up, the tested form may be a part): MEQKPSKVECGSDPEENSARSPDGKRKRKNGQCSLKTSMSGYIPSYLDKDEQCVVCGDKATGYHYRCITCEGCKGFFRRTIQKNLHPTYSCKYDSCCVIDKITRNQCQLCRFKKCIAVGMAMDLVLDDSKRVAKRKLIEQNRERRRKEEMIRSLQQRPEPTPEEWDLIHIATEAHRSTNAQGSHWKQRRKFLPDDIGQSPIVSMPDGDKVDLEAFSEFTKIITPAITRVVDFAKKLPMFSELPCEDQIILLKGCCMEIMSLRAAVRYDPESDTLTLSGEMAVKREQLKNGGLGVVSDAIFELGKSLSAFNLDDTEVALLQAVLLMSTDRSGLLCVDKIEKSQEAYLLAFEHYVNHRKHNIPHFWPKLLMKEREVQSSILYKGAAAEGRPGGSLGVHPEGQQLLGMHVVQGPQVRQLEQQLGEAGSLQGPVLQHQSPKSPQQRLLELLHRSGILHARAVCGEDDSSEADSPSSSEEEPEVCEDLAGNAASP
# Method in brief: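 Transcripts from GAL4-UAS-driven reporters, measured after 24 h compound exposure by RT-PCR plus capillary electrophoresis of 6-FAM-labeled fragments, were fitted for gain of signal relative to DMSO. Cells: transiently transfected HepG2 expressing NR-Gal4 chimeras.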
# Chain of E-selectin (Homo sapiens) (P16581 whole entry, looked up): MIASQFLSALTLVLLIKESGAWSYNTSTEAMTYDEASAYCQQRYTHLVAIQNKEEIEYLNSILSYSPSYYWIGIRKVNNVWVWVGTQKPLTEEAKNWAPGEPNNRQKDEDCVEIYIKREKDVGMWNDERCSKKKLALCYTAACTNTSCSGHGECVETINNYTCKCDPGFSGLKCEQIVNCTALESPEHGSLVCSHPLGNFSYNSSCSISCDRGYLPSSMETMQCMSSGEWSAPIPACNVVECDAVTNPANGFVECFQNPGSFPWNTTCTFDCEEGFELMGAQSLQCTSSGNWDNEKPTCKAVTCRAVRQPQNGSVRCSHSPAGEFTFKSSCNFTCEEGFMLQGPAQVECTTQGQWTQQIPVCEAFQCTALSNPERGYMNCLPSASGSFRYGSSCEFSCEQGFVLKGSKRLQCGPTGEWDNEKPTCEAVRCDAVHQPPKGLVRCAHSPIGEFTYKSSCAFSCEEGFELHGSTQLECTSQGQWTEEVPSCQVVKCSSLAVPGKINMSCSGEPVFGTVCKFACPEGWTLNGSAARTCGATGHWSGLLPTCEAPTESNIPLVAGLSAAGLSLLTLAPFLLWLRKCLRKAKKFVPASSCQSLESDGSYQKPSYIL
compound,measurement,setting,value
CCCCc1ccccc1,outcome,[1],inactive
same,outcome,[2],inactive
same,outcome,[3],inactive
same,outcome,[4],inactive
same,outcome,[5],inactive
Cc1ccc2c(c1N)C(=O)c1ccccc1C2=O,outcome,[1],inactive
same,outcome,[2],inactive
same,outcome,[3],inactive
same,outcome,[4],inactive
same,outcome,[5],inactive
Nc1ccc([N+](=O)[O-])cc1Cl,outcome,[6],inactive
same,outcome,[2],inactive
same,outcome,[3],inactive
same,outcome,[4],inactive
same,outcome,[5],inactive
CCCCC(CC)COP(=O)(Oc1ccccc1)Oc1ccccc1 (stereo not drawn),outcome,[6],inactive
same,AC50,[2],6.53 µM (active)
same,AC50,[3],8.12 µM (active)
same,AC50,[4],10.6 µM (active)
same,AC50,[5],7.85 µM (active)
O=P1(N(CCCl)CCCl)NCCCO1 (stereo not drawn),outcome,[7],inactive
same,outcome,[2],inactive
same,outcome,[3],inactive
same,outcome,[4],inactive
same,outcome,[5],inactive
CC(C)(C)c1ccccc1OP(=O)(Oc1ccccc1)Oc1ccccc1,AC50,[2],7.83 µM (active)
same,outcome,[3],inactive
same,AC50,[4],20 µM (active)
same,AC50,[5],13.6 µM (active)
CCOP(=S)(OCC)SCSCC,outcome,[1],inactive
same,outcome,[2],inactive
same,outcome,[3],inactive
same,outcome,[4],inactive
same,outcome,[5],inactive
c1nc[nH]n1,outcome,[6],inactive
same,outcome,[2],inactive
same,outcome,[3],inactive
same,outcome,[4],inactive
same,outcome,[5],inactive
CC1=C(C(=O)Nc2ccccc2)S(=O)(=O)CCO1,outcome,[1],inactive
CNC(=O)Oc1ccc(N(C)C)c(C)c1,outcome,[6],inactive
CC(Cc1ccc(OCC(=O)O)cc1)NCC(O)c1csc(C(F)(F)F)n1 (stereo not drawn),outcome,[2],inactive
same,outcome,[3],inactive
same,outcome,[4],inactive
same,outcome,[5],inactive
COC(N)=O,outcome,[1],inactive
same,outcome,[8],inactive
CC(=O)CCc1ccc2c(c1)OCO2,outcome,[1],inactive
same,outcome,[6],inactive
CCN(CC)c1ccccc1,outcome,[2],inactive
same,outcome,[3],inactive
same,outcome,[4],inactive
same,outcome,[5],inactive
FC(F)(F)c1ccc(Cl)cc1,outcome,[1],inactive
COP(=O)(CCC(=O)NCO)OC,outcome,[2],inactive
same,outcome,[3],inactive
same,outcome,[4],inactive
same,outcome,[5],inactive
CCOP(=S)(OCC)SCSc1ccc(Cl)cc1,AC50,[6],13.5 µM (active)
same,outcome,[2],inactive
same,AC50,[3],0.212 µM (active)
same,outcome,[4],inactive
same,AC50,[5],8.96 µM (active)
O=C(CBr)OCc1ccccc1,outcome,[1],inactive
CCOS(=O)(=O)OCC,outcome,[2],inactive
same,outcome,[3],inactive
same,outcome,[4],inactive
same,outcome,[5],inactive
CCOP(=S)(NC(C)C)Oc1ccccc1C(=O)OC(C)C (stereo not drawn),AC50,[2],20 µM (active)
same,outcome,[3],inactive
same,outcome,[4],inactive
same,outcome,[5],inactive
ClC(Cl)(Cl)c1ccccc1,outcome,[2],inactive
same,outcome,[3],inactive
same,outcome,[4],inactive
same,outcome,[5],inactive
NC(=O)C(F)(F)C(F)(F)F,outcome,[7],inactive
same,outcome,[2],inactive
same,outcome,[3],inactive
same,outcome,[4],inactive
same,outcome,[5],inactive
O=C(O)C(F)(F)OC(F)(F)C(F)(F)OC(F)(F)C(=O)O,outcome,[6],inactive
same,outcome,[2],inactive
same,outcome,[3],inactive
same,outcome,[4],inactive
same,outcome,[5],inactive
c1ccc2c(c1)Nc1ccccc1S2,AC50,[6],3.98 µM (active)
same,outcome,[2],inactive
same,outcome,[3],inactive
same,outcome,[4],inactive
same,outcome,[5],inactive
CCOc1ccc(C(C)(C)COCc2cccc(Oc3ccccc3)c2)cc1,outcome,[6],inactive
same,outcome,[2],inactive
same,outcome,[3],inactive
same,outcome,[4],inactive
same,outcome,[5],inactive
CCOP(=S)(Oc1ccc([N+](=O)[O-])cc1)c1ccccc1 (stereo not drawn),outcome,[2],inactive
same,outcome,[3],inactive
same,outcome,[4],inactive
same,outcome,[5],inactive
Cc1ccc([N+](=O)[O-])cc1C,outcome,[1],inactive
same,outcome,[2],inactive
same,outcome,[3],inactive
same,outcome,[4],inactive
same,outcome,[5],inactive
O=[N+]([O-])c1ccccc1,AC50,[6],10.7 µM (active)
same,outcome,[2],inactive
same,outcome,[3],inactive
same,outcome,[4],inactive
same,outcome,[5],inactive
O=S(=O)(c1ccc(O)cc1)c1ccc(O)cc1,outcome,[1],inactive
CCC1(c2ccccc2)C(=O)N=C(O)NC1=O (stereo not drawn),outcome,[8],inactive
same,outcome,[2],inactive
same,outcome,[3],inactive
same,outcome,[4],inactive
same,outcome,[5],inactive
O=C(O)C(Cl)Cl,outcome,[7],inactive
same,outcome,[2],inactive
same,outcome,[3],inactive
same,outcome,[4],inactive
same,outcome,[5],inactive
CCCCN(CCCC)N=O,outcome,[1],inactive
same,outcome,[6],inactive
same,outcome,[2],inactive
same,outcome,[3],inactive
same,outcome,[4],inactive
same,outcome,[5],inactive
COCCOCCO,outcome,[2],inactive
same,outcome,[3],inactive
same,outcome,[4],inactive
same,outcome,[5],inactive
O=P(Oc1ccccc1)(Oc1ccccc1)Oc1ccccc1,outcome,[2],inactive
same,outcome,[3],inactive
same,AC50,[4],33.5 µM (active)
same,AC50,[5],13.6 µM (active)
Oc1ccc(I)cc1,outcome,[8],inactive
O=P(OCC(Br)CBr)(OCC(Br)CBr)OCC(Br)CBr (stereo not drawn),outcome,[1],inactive
same,outcome,[8],inactive
same,AC50,[2],17.4 µM (active)
same,AC50,[3],29.3 µM (active)
same,AC50,[4],17.4 µM (active)
same,AC50,[5],3.45 µM (active)
CCCCN(CCCC)SN(C)C(=O)Oc1cccc2c1OC(C)(C)C2,outcome,[1],inactive
same,AC50,[6],68.3 µM (active)
same,AC50,[2],22.9 µM (active)
same,outcome,[3],inactive
same,AC50,[4],30.6 µM (active)
same,AC50,[5],26 µM (active)
